# Measurements reported in ChEMBL document CHEMBL3988442, “University of Dundee, Small-Polar-MMV Screening Library” (2021).
# The whole screen tested about 69,000 compounds, of which about 1,000 (1.4%) showed an effect of 50% or more. For the sample, strong results were picked, then their nearest neighbours and some compounds at random.
# Tested on: Leishmania donovani
# Assay: Leishmania intramacrophage assay
# Format: functional, organism-based
# Set-up: scale not given: in the data most compounds retested in dose-response had high values
smiles,measurement,setting,value
CN(C)c1ccc(C2CC(=O)Nc3c2cnn3Cc2ccco2)cc1 (stereo unspecified),Percent Effect,"30.3 µM, […]",7.757%
Cc1nc(C2CCNCC2)cc(N(C)Cc2cc3cc(F)ccc3[nH]2)n1,Percent Effect,"30.3 µM, […]",78.55%
CCN(Cc1ccncc1)c1cc(C2CCCNC2)nc(C)n1 (stereo unspecified),Percent Effect,"30.3 µM, […]",-18.58%
CN(Cc1cc2cc(F)ccc2[nH]1)C(=O)C1CC(=O)N(C2CCCC2)C1 (stereo unspecified),Percent Effect,"30.3 µM, […]",9.704%
Cc1nc(-c2ccc(F)cc2)cc(C2CCNCC2)n1,Percent Effect,"30.3 µM, […]",99.23%
CN(Cc1cc2cc(F)ccc2[nH]1)c1cc(C2CCCNC2)ncn1 (stereo unspecified),Percent Effect,"30.3 µM, […]",78.22%
Cc1ccc(-c2cc(C3CCNCC3)nc(C)n2)cc1.Cl,Percent Effect,"30.3 µM, […]",14.23%
Cc1nc(-c2ccc(F)c(F)c2)cc(C2CCNCC2)n1.Cl,Percent Effect,"30.3 µM, […]",47.49%
Cc1c(CN(C)c2cc(C3CCCNC3)ncn2)[nH]c2ccccc12 (stereo unspecified),Percent Effect,"30.3 µM, […]",16.72%
CCN(Cc1c(F)cccc1Cl)c1cc(C2CCNCC2)nc(C)n1,Percent Effect,"30.3 µM, […]",100.4%
COc1ccc2[nH]c(CNc3cc(C4CCNCC4)nc(C)n3)cc2c1,Percent Effect,"30.3 µM, […]",-59.5%
Cc1nc(C2CCNCC2)cc(N(C)CCc2cn[nH]c2)n1,Percent Effect,"30.3 µM, […]",2.569%
CCN(Cc1ccncc1)c1cc(C2CCNCC2)nc(C)n1,Percent Effect,"30.3 µM, […]",4.844%
CN(C)c1ccc(NC(=O)c2cccc(N(C)C)c2)nc1,Percent Effect,"30.3 µM, […]",-2.123%
CCC(Nc1nc(C)nc2c1cnn2C)c1ncnn1CC (stereo unspecified),Percent Effect,"30.3 µM, […]",26.92%
O=C(CCn1ccc2cc(Br)ccc21)/N=c1\[nH]nc(C2CCCO2)s1 (stereo unspecified),Percent Effect,"30.3 µM, […]",4.273%
Cc1ccoc1-c1nnc(CNCC2CCCN2c2cccnn2)o1 (stereo unspecified),Percent Effect,"30 µM, 30.03 µM",-17.44%
COCCN(C)C[C@@H]1CN(C(=O)c2ccc(C)cc2)C[C@@H]1CO,Percent Effect,"30.3 µM, […]",11.58%
CN1CCCC2(CCN(C(=O)Cn3ncc4ccccc4c3=O)C2)C1=O (stereo unspecified),Percent Effect,"30.3 µM, […]",-13.05%
Cc1ccc(CN2CCN(CC(=O)N(C)C)[C@@H]3CS(=O)(=O)C[C@@H]32)cc1C,Percent Effect,"30.3 µM, […]",18.74%
COc1ccc(-c2noc(C(N)CCSC)n2)cc1 (stereo unspecified),Percent Effect,"30.3 µM, […]",-25.69%
NC(=O)c1ccc(OCCCN2C[C@H](C3CC3)[C@@H](N)C2)cc1,Percent Effect,"30.3 µM, […]",42.52%
N[C@H]1CN(CCCOc2ccccc2)C[C@@H]1C1CC1,Percent Effect,"30.3 µM, […]",66.02%
N[C@H]1CN(CCOc2ccc(F)cc2)C[C@@H]1C1CC1,Percent Effect,"30.3 µM, […]",44.73%
COCc1nn(C(C)C)c2c1CCN(Cc1nccs1)C2.O=C(O)C(F)(F)F,Percent Effect,"30.3 µM, […]",-18.46%
Cc1c(C2CCOC(C)(C)C2)nc(N)c(C#N)c1-c1ccc(O)cc1 (stereo unspecified),Percent Effect,"30.3 µM, […]",-5.002%
CCn1cc(-c2c(C)c(C3CCOC(C)(C)C3)nc(N)c2C#N)cn1 (stereo unspecified),Percent Effect,"30.3 µM, […]",20.42%
CCCc1c(C2CCOC(C)(C)C2)nc(N)c(C#N)c1-c1cnn(C)c1 (stereo unspecified),Percent Effect,"30.3 µM, […]",65.78%
CC(C)Oc1ccc(CN2CCC(c3n[nH]c4ncccc34)CC2)cc1,Percent Effect,"30.3 µM, […]",1.844%
Cc1ccccc1N1CCN(c2cc(N(C)C)ncn2)C(C)C1 (stereo unspecified),Percent Effect,"30.3 µM, […]",15.61%
Cc1ccccc1N1CCN(c2ccncn2)C(C)C1 (stereo unspecified),Percent Effect,"30.3 µM, […]",61.35%
Cc1ccc(N2CCN(c3ccccc3C)CC2C)nn1 (stereo unspecified),Percent Effect,"30.3 µM, […]",9.128%
Cc1nn(C)c(C)c1CN(C)c1nc(C2CCCC2)nc2c1cnn2C,Percent Effect,"30.3 µM, […]",17.71%
CN1CCC(c2n[nH]c3ncccc23)C1.O=CO (stereo unspecified),Percent Effect,"30.3 µM, […]",16.17%
CCc1cnc(CN(C(C)=O)C2CCN(CC(=O)N3CCCC3)C2)o1 (stereo unspecified),Percent Effect,30 µM,28.38%
Cc1cc(NCCCNS(C)(=O)=O)nc2ccccc12,Percent Effect,"30.3 µM, […]",-8.515%
Cc1cc(NCCN)nc2ccccc12.O=[N+]([O-])O,Percent Effect,"30.3 µM, […]",54.09%
Cc1cc(NCCS(C)(=O)=O)nc2ccccc12,Percent Effect,"30.3 µM, […]",25.68%
CC(C)c1nc(CN(C)C(=O)c2cn3ccsc3n2)cs1,Percent Effect,"30.3 µM, […]",-3.628%
CC(=O)Nc1nc(CS(=O)(=O)CCCc2ccccc2)cs1,Percent Effect,"30.3 µM, […]",22.96%
CC(C)(C)CCS(=O)(=O)NCCc1csc(N2CCCC2)n1,Percent Effect,"30.3 µM, […]",30.66%
CCCC(C)CS(=O)(=O)NCCc1csc(N2CCCC2)n1 (stereo unspecified),Percent Effect,"30.3 µM, […]",65.07%
CCC(C)CS(=O)(=O)NCCc1csc(N2CCCC2)n1 (stereo unspecified),Percent Effect,"30.3 µM, […]",43.99%
CCN1CCN(S(=O)(=O)c2cc(Cl)c(Cl)cc2C)CC1,Percent Effect,"30 µM, 30.03 µM",23.98%
Cc1noc(C)c1CN1CCC(NC(=O)OC(C)(C)C)CC1,Percent Effect,"30.3 µM, […]",3.614%
Cc1cc(OCCC(=O)NCc2ccc(F)cc2)nnc1C,Percent Effect,"30.3 µM, […]",-17.71%
c1ccc(OCCNC2CCN(c3ncccn3)CC2)cc1,Percent Effect,"30.3 µM, […]",4.504%
O=C(COCCOc1ccccc1)NC1CCN(c2ncccn2)CC1,Percent Effect,"30.3 µM, […]",21.86%
CCc1nc2c(NCC3COc4ccccc4C3)ncnc2o1 (stereo unspecified),Percent Effect,"30.3 µM, […]",35.57%
Cc1noc(C)c1CN1C(=O)[C@H]2CC[C@@H]1CN(Cc1ccc(Cl)cc1)C2,Percent Effect,"30.3 µM, […]",25.74%
Cc1cccc(CN2CCc3ncnc(N4CCN(C)CC4)c3CC2)n1.O=C(O)C(F)(F)F.O=C(O)C(F)(F)F,Percent Effect,"30.3 µM, […]",55.42%
